Source: PubChem
LDHA inh = blocks human lactate dehydrogenase A; 480,000 tested, 0.15% active; purified LDHA, NADH/diaphorase-resazurin fluorescence; active compounds read low; activity change, % (values are at about 110 or 230 µM); P00338; in the data active means activity change below about -30%; inconclusive means mostly about -25% to -30%;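 further: plate controls were DMSO wells for no effect and wells without enzyme for full effect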
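Resorufin fluorescence (ex540/em590), read at 0 and 20 min after diaphorase/resazurin addition, reports the NADH left after a 5 min room-temperature reaction of 2 nM human LDH5 with 0.06 mM NADH and 0.2 mM pyruvate.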
IL-1B inflam inh = inflammasome signaling inhibition, IL-1 beta readout; THP-1 LPS/ATP IL-1B secretion, AlphaLISA, 16 h; active compounds read low; activity change, % at 57.5 µM; 360,000 tested, 4.7% active; AID 743279; in the data active means activity change below about -50%; inconclusive means mostly about -30% to -49%
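Secreted IL-1B measured by AlphaLISA bead assay after 16 h compound exposure of THP-1 cells; compounds (final up to 57.5 uM) added 1 h before LPS (250 ng/mL) and ATP (1.25 mM) stimulation; lower signal means less secretion.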
VP16 counter = counter-screen for ROR gamma inhibitors: Gal4-VP16 reporter; Drosophila S2 Gal4-VP16 UAS-luciferase, luminescence, 20 h; Potency, µM (highest dose often 53.6 µM), without a hit: at the highest dose activity, negative = inhibition, actives largely listed as inhibitors; 310,000 tested, 3.5% active;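 further: Gal4-VP16 expression switched on by copper sulfate through the metallothionein promoter; potency means the concentration at half of the fitted maximal effect; nearly all actives have a fitted effect of over 50% in size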
TDP1 cell CPT = DT40-hTDP1 cell growth loss with CPT | chicken DT40 Tdp1-/-;hTDP1 cells + 20 nM CPT, ATP luminescence, 48 h | Potency, µM (highest dose often 46.2 µM), without a hit: at the top dose activity change, negative = growth inhibition, usual class: inhibitors | 420,000 tested, 12% active; further: potency means the concentration at half of the fitted maximal effect; nearly all actives have a fitted effect of over 55% in size
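Chicken DT40 Tdp1-/- cells complemented with human TDP1, 400 cells/well, exposed to compounds plus 20 nM camptothecin for at least 48 h at 37 C; viability read as ATP content by CellTiter-Glo luminescence.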
DT40 TDP1 no CPT = qHTS for Inhibitors of human tyrosyl-DNA phosphodiesterase 1 (TDP1): qHTS in cells in absence of CPT | DT40 Tdp1-/- hTDP1 cells, no CPT, ATP luminescence, 48 h | Potency, µM (doses to about 46.2 µM), for inactives: at the top dose activity change, negative = growth inhibition, hits mostly inhibitors | 420,000 tested, 15% active; further: potency means the concentration at half of the fitted maximal effect; nearly all actives have a fitted effect of over 55% in size
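Seeded 400 DT40-hTDP1 cells/well (vehicle DMSO, no 20 nM CPT); pinned compounds; ≥48 hr at 37 °C; CellTiter-Glo luminescence as viability measure.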
RORg inh = blocks mouse ROR gamma transcriptional activity; Potency, µM (highest dose often 53.6 µM), for inactives: at the top dose activity change, negative = inhibition, actives largely listed as inhibitors; 310,000 tested, 5.4% active; Drosophila S2 Gal4-RORgamma UAS-luciferase reporter, 20 h; further: potency means the concentration at half of the fitted maximal effect; nearly all actives have a fitted effect of over 60% in size
Target sequence (P51450 whole entry, looked up, the tested form may be a part): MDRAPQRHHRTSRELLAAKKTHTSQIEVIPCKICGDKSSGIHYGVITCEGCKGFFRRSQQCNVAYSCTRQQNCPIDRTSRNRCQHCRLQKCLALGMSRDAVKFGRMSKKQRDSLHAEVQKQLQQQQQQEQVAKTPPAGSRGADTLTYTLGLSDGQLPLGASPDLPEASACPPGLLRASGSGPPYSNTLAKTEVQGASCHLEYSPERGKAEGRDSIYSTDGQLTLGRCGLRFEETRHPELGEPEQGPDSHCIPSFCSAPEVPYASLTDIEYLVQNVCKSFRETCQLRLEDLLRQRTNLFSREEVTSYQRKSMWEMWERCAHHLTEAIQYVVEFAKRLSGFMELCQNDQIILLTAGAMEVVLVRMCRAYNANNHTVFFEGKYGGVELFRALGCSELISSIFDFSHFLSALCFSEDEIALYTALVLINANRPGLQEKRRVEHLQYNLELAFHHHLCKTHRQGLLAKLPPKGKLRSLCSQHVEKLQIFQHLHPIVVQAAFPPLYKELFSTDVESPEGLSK
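A Gal4/UAS one-hybrid system in insect cells: metallothionein-promoter Gal4–ROR gamma fusion plus Photinus luciferase reporter. Copper sulfate 700 uM final, 20 hr ambient incubation, luminescent detection after 10 min with reagent.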
* hit, by the source's call; i = inactive; ? = inconclusive; . = no result shown; ! = not confirmed by another sample. An excerpt weighted towards active compounds, which were near 18% of everything screened. Unless noted, the call rests on the fitted dose curve; in most records, active means well fitted curve in the direction sought with a large enough effect; inconclusive means small, poorly fitted or top-dose-only effect, or another doubt; inactive means no such curve, though single readings can be large; an effect the other way counts as inactive or inconclusive. Unless noted, on the % scale 0 is the no-effect control and ±100 the full control effect.

SMILES | LDHA inh | IL-1B inflam inh | VP16 counter | TDP1 cell CPT | DT40 TDP1 no CPT | RORg inh
COc1cc(C(=S)N2CCN(c3ccccc3Cl)CC2)cc(O)c1O | 7 | 8 | -6% | ? | 23µM* | ?
Cc1occc1C(=O)Nc1sc2c(c1C(N)=O)CCCCC2 | -8 | 22 | ? | ? | ? | 38%
Cc1cccc(-n2ncc(C(=O)NC3CCCC3)c2C2CCN(C(=O)OC(C)(C)C)CC2)c1 | 2 | 4 | 20% | ? | ? | 4%
O=[N+]([O-])c1ccccc1C=C(c1ccccc1)c1ccccc1 | 6 | . | . | . | . | .
O=C(CCC(=O)c1ccc(F)cc1)OCC(=O)c1cc(Cl)ccc1Cl | 4 | . | . | . | . | .
CSc1cccc(NC(=S)NN(C)C)c1 | -3 | 4 | 10µM* | ? | 18µM* | 3.2µM*
CC(C)c1cc(C(=O)N2CCCC(CCC(=O)NCc3ccccc3F)C2)n(C)n1 (stereo not drawn) | -6 | 22 | ? | ? | 13µM* | 10%
Cc1ccc(C)c(-c2csc(NC(=O)c3cnccn3)n2)c1 | -6 | -12 | 1.3µM* | ? | ? | 0.5µM*
CCC1(C)Cc2c(sc3c2c(=O)n(-c2ccccc2)c(=O)n3C)CO1 (stereo not drawn) | -10 | -11 | -1% | -10% | -11% | 5%
CCCCCCN1C[C@@H](n2cc(-c3ccc(F)cc3)nn2)[C@H](O)C[C@@H]1c1ccccc1 | -15 | -10 | . | ? | 13µM* | .
CCOc1cc(/C=C/c2nc3ccccc3s2)ccc1O | 3 | . | . | . | . | .
COc1cccc(NC(=O)CCc2nnc3n(Cc4ccccc4Cl)c(=O)c4ccccc4n23)c1 | -10 | . | . | 16µM* | ? | .
COc1ccccc1CCNC(=O)CCn1c(=O)c2cccn2c2ccc(F)cc21 | -7 | -9 | 0% | 23µM* | 12µM* | ?
O=C(O)COc1ccc2cc(-c3ccc(OC(F)(F)F)cc3)c(=O)oc2c1 | -10 | . | . | . | . | .
O=C(NCCS(=O)(=O)N1CCN(c2ccc(F)cc2)CC1)C12CC3CC(CC(C3)C1)C2 | -3 | -19 | . | 18µM* | 16µM* | .
COc1cc(OC)cc(C(=O)Nc2nnc(C(F)(F)F)s2)c1 | -5 | . | . | . | . | .
Cc1ccc2cc(/C=N/NC(=O)c3ccccc3[N+](=O)[O-])c(Cl)nc2c1 | -7 | 24 | -10% | ? | ? | -16%
NS(=O)(=O)c1ccc(NCc2ccccc2OCc2ccccc2F)cc1 | -5 | -19 | -9% | ? | ? | 5%
Cc1ccc(N2C(N)=C(C#N)C3(C(=O)Nc4ccc(C)cc43)C3=C2CC(C)(C)CC3=O)cc1 (stereo not drawn) | -8 | . | . | . | . | .
COc1cc(/C=C(/C#N)c2ccccn2)ccc1OCC(F)(F)F | 7 | . | . | . | . | .
CCOC(=O)Cn1nnnc1CN(Cc1cccs1)Cc1cc2cc(C)ccc2[nH]c1=O | 4 | 6 | 6% | ? | ? | 8%
Cc1ccccc1Cn1c2ccccc2c2cnn(CC(=O)NCc3cccc(Cl)c3)c(=O)c21 | -5 | . | . | 15µM* | -103% | .
CCCCNC(=O)c1ccc2c(c1)N(Cc1ccc(F)cc1)C(=O)c1ccccc1S2=O (stereo not drawn) | -4 | . | . | 23µM* | 18µM* | .
CCn1cnnc1SCC(=O)NCC1COc2ccccc2O1 (stereo not drawn) | 2 | 0 | . | -2% | 1.8µM* | .
CCNc1nc(C#N)nc(Nc2ccccc2)n1 | -7 | . | . | ? | 11µM* | .
SMILES | LDHA inh | IL-1B inflam inh | VP16 counter | TDP1 cell CPT | DT40 TDP1 no CPT | RORg inh
CCc1ccc(NC(=O)c2ccc(F)c(S(=O)(=O)N3CCN(c4ccc(OC)cc4)CC3)c2)cc1 | -5 | . | . | ? | ? | .
O=C1CC(N2CCN(C/C=C/c3ccccc3)CC2)C(=O)N1CCc1ccccc1 (stereo not drawn) | -4 | -26 | -1% | 18µM* | 21µM* | 33%
CC(=O)OCC(=O)N1N=C(c2ccc3ccccc3c2)CC1c1ccccc1 (stereo not drawn) | -6 | -21 | -4% | 19% | -10% | ?
COc1ccc(NC(=O)CCCc2nnc3n(C(C)C)c(=O)c4sccc4n23)cc1Cl | -2 | . | . | 13µM* | 23µM* | .
O=c1cc(CN2CCOCC2)c2ccccc2o1 | 2 | 0 | . | -12% | -1% | .
CCc1ccc(NC(=O)CSC2=Nc3ccccc3C3=NC(CCC(=O)NCCc4ccccc4)C(=O)N23)cc1 (stereo not drawn) | -6 | . | . | 23µM* | ? | .
Fc1cccc(NC(=S)NNc2c3ccccc3nc3ccccc23)c1 | -5 | 7 | -12% | 1.3µM* | 0.92µM* | 10%
NS(=O)(=O)c1ccc(N/N=C/c2cccc(C(F)(F)F)c2)c([N+](=O)[O-])c1 | 8 | . | . | . | . | .
Cc1ccc(Nc2nc(CSc3nnnn3C3CC3)cs2)cc1C | 6 | . | . | . | . | .
O=C(c1ccco1)N1CCN(C(=O)c2ccco2)C1=S | -1 | -100* | . | 2.6µM* | 5.8µM* | .
O=C(Nc1ccccc1)c1nn(C2CCS(=O)(=O)C2)c2c1CCCC2 (stereo not drawn) | -3 | . | . | . | . | .
C/C(=N/NC(=O)c1ccccn1)c1ccco1 | 2 | -5 | ? | ? | ? | 10µM*
COc1ccc(C(=O)ON=C2CCCCC2)cc1I | 12 | . | . | . | . | .
Cc1ccc(CNC(=O)NCC(=O)N2CCN(S(=O)(=O)c3ccc(Cl)c(Cl)c3)CC2)cc1 | -7 | . | . | . | . | .
O=C(Oc1c(CN2CCOCC2)cc(Cl)c2cccnc12)c1ccccc1F | 16 | 32 | 2.2µM* | 3.7µM* | 4.6µM* | 1.1µM*
Cc1ccc(-c2ccc(OC(=O)C3CCC(C)CC3)cc2)cc1 (stereo not drawn) | -4 | . | . | . | . | .
COC(=O)COc1cccc(NC(=O)c2cc(OC)cc(OC)c2)c1 | -6 | -100* | 17% | 3% | -13% | 2%
CCNC(=O)CN(CC)c1nc(C(F)(F)F)nc2ccccc12 | 14 | . | . | . | . | .
CC(c1cc(F)ccc1F)N(C)CCS(=O)(=O)CCC(N)=O (stereo not drawn) | -1 | . | . | . | . | .
CCNC(=O)c1ccc(CSc2nc3ccccc3s2)cc1 | -5 | 24 | ? | ? | ? | ?
CCc1ncc(CN2CCCC(C(=O)Nc3cccc(-c4ccc(F)cc4)c3)C2)cn1 (stereo not drawn) | 1 | -12 | 1% | 23µM* | 16µM* | ?
CC(=O)NC1C(OC2OC(CC(O)C3OC([N+]4=CCC(=O)NC4=O)C(O)C3O)C(O)C(O)C2NC(=O)/C=C/CCCCCCCCC(C)C)OC(CO)C(O)C1O (stereo not drawn) | . | . | . | 0.11µM* | 0.09µM* | .
Cc1ccc(Cl)cc1NCC(=O)N1CCN(S(C)(=O)=O)CC1 | -7 | . | . | . | . | .
